Assay [1] is described as follows: U-118MG Cancer Cell Toxicity qHTS against the NCATS CANVASS Library (AID 1347351). Further: potency means the concentration at half of the fitted maximal effect. In outline: (§1)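 ATP content after 72 h treatment, detected by CellTiter-Glo luminescence (15min room-temperature development), reflects cell viability. Wells contained 1000 cells and received compounds at 11 concentrations.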
(qHTS replaces the single test concentration by a dilution series.)

The nature of assay [2]: COV-362 Cancer Cell Toxicity qHTS against the NCATS CANVASS Library (AID 1347352). Further: potency means the concentration at half of the fitted maximal effect. In outline:
(§2)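 1000 cells/well, 4 h pre-incubation 37 °C/5% CO2; 11-pnt titration; 72 h; CellTiter-Glo 15 min RT, luminescence.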

The nature of assay [3]: A2780 Cisplatin Sensitive Ovarian Cancer Cell Toxicity qHTS against the NCATS CANVASS Library (AID 1347353). Further: nearly all actives have a fitted effect of over 60% in size. Further: potency means the concentration at half of the fitted maximal effect. An outline of the steps: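 750 cells/well, 4 h settle; 11-pt cpd titration; 72 h, 37 °C, 5% CO2; ATPLite 10 min RT; luminescence read.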
Assay [4] can be described thus: UWB1.289-WTBRCA1 Cancer Cell Toxicity qHTS against the NCATS CANVASS Library (AID 1347354). Further: potency means the concentration at half of the fitted maximal effect. In outline:
as §2

The nature of assay [5]: KB-8-5-11 Cancer Cell Toxicity qHTS against the NCATS CANVASS Library (AID 1347364). Further: nearly all actives have a fitted effect of over 75% in size. An outline of the steps: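 CellTiter-Glo luminescence after 72 h exposure; 500 KB-8-5-11 cells/well, DMEM/10% FBS, 37C, 5% CO2; compounds in 11-pt qHTS. Follow-up confirmation included medium with 1uM tariquidar.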
Assay [6] can be described thus: SDT Cancer Cell Toxicity qHTS against the NCATS CANVASS Library (AID 1347365). Further: nearly all actives have a fitted effect of over 60% in size. Further: potency means the concentration at half of the fitted maximal effect. An outline of the steps: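 Luminescent ATP read-out (CellTiterGlo) after 72 hr compound exposure of dog glioma SDT cells, 500 per well. Eleven-point titrations; bortezomib titration run alongside as control.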
A short description of assay [7]: KB-3-1 Cancer Cell Toxicity qHTS against the NCATS CANVASS Library (AID 1347366). Further: nearly all actives have a fitted effect of over 75% in size. Further: potency means the concentration at half of the fitted maximal effect. In outline: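 Cytotoxicity toward KB-3-1 cells (500/well, DMEM + 10% FBS) was scored by CellTiter-Glo luminescence following 72 hr exposure at 37C, with bortezomib titrated as control.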
Assay [8] is described as follows: G06 Cancer Cell Toxicity qHTS against the NCATS CANVASS Library (AID 1347368). Further: nearly all actives have a fitted effect of over 60% in size. Further: potency means the concentration at half of the fitted maximal effect. An outline of the steps: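 ATP luminescence (CellTiterGlo) readout of cytotoxicity. Canine G06 glioma cells, 500/well, 72 hr incubation at 37C with compounds; bortezomib titration served as control.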
Assay [9] in a line: MCF7 Cancer Cell Toxicity qHTS against the NCATS CANVASS Library (AID 1347369). Further: potency means the concentration at half of the fitted maximal effect. An outline of the steps: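 This 72 hr qHTS scored MCF7 viability by CellTiterGlo luminescence, with 500 cells/well; bortezomib titration ran as control.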
Assay [10] addresses Nuclear receptor subfamily 1 group I member 3 (Homo sapiens) (UniProt Q14994). As to the kind of experiment: qHTS for Constitutive Androstane Receptor (CAR) Antagonist screened against the NCATS CANVASS Library (AID 1347372). Further: potency means the concentration at half of the fitted maximal effect. In outline:
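Cells were seeded and left 4hr to attach, then received compound at 11 concentrations and 50 nM CITCO. Following 24hr incubation, fluorescence viability and luciferase luminescence were read sequentially.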

Assay [11] in a line: qHTS for Hypoxia signaling pathway (HIF-1) antagonists against the NCATS CANVASS Library (AID 1347374). Further: nearly all actives have a fitted effect of over 60% in size. Further: potency means the concentration at half of the fitted maximal effect. In outline: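 Beta-lactamase reporter under HRE control in ME-180 cells; CoCl2 stimulus (60 uM solution as added), compounds 11-pt qHTS, 17 h 37C. CCF4 dye 2 h RT, 460/530 nm emission. CellTiter-Glo viability in same wells.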
The nature of assay [12]: qHTS for H2AX Agonists against the NCATS CANVASS Library (AID 1347378).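 Further: phospho-H2AX S139 level in CHO-K1 lysates by TR-FRET emission ratio.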 Further: potency means the concentration at half of the fitted maximal effect. An outline of the steps: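 Signal is the 665/620 nm emission ratio from europium cryptate and d2 antibody pair, rising with S139-phosphorylated H2AX. CHO-K1 cells saw test agents for 3 hr at 37C; detection ran 24 hr at room temperature.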
Assay [13] is described as follows: Cytotoxicity qHTS for assessment of Hepg2 cells membrane integrity screened against the NCATS CANVASS Library (AID 1347387). An outline of the steps: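 LDH release read by fluorescence (560 nm ex/590 nm em) after CytoTox-ONE addition and 10 min RT; signal tracks lysed cells. HepG2, 2000 cells/well, plated overnight; compound 5 hr, 37C, 5% CO2, final 0.59 nM - 46 uM, 11 points.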

A short description of assay [14]: qHTS for activators of Nrf2/ARE signaling pathway screened against the NCATS CANVASS Library (AID 1347391). Further: nearly all actives have a fitted effect of over 60% in size. Further: potency means the concentration at half of the fitted maximal effect. An outline of the steps:
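HepG2 ARE-bla; cpd 11-pt qHTS, 16 h 37C/5% CO2; CCF4 substrate 2 h RT; read ex 405 / em 460 + 530 nm. Viability by CellTiter-Glo luminescence, 30 min RT.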

Assay [15] in a line: qHTS for inhibitors of Wild type Zika virus screened against the NCATS CANVASS Library (AID 1347396).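 Further: ATP luminescence of surviving cells so rescue from viral cell killing; series mostly up to about 46 µM.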 In outline:
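Vero 766 (African green monkey) cells, 1000 per well, attached overnight, then compounds were added in an 11-point series before wild-type Zika virus infection. After 72 h at 37C, cell viability was read as CellTiter Glo luminescence.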

A short description of assay [16]: Viability qHTS for inhibitors of the SERCaMP assay screened against the NCATS CANVASS Library (AID 1347400). Further: nearly all actives have a fitted effect of over 70% in size. Further: potency means the concentration at half of the fitted maximal effect. An outline of the steps: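 CellTiter-Glo luminescence readout after 48 h compound exposure (11-pnt qHTS series) of SH-SY5Y-GLuc SERCaMP MJH297 cells seeded at 1000 cells/well; bortezomib positive control.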
Assay [17] is described as follows: Redox Reaction Profiling qHTS: Assay Interference Panel against the NCATS CANVASS Library (AID 1347401). Further: potency means the concentration at half of the fitted maximal effect. An outline of the steps: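 Quantitative HTS over an 11-point series was run in HEPES pH 7.3 with 50 mM NaCl, 200 uM DTT and 5 uM resazurin. Initial and 15-min resorufin fluorescence readings were taken.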
Assay [18] can be described thus: OV-SAHO Cancer Cell Toxicity qHTS against the NCATS CANVASS Library (AID 1347348). Further: nearly all actives have a fitted effect of over 55% in size. Further: potency means the concentration at half of the fitted maximal effect. In outline:
as §1

Assay [19] can be described thus: Tertiary RLuc qRT-PCR qHTS assay for Zika virus inhibitors (AID 1347169). Further: top concentration of the series differs between compounds; nearly all actives have a fitted effect of over 55% in size. In outline:
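Inhibition of ZIKV-RLuc replication in Vero cells, read as Renilla luminescence 1-1.5 hrs after live-cell substrate addition, following 48-72 hrs infection at MOI 1-2 in presence of compound.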
Background: Real-time PCR tracks product formation cycle by cycle.

Results filed as inconclusive are left out. Activity calls are given as the source filed them. The call rests on the fitted dose curve; in most records, active means well fitted curve in the direction sought with a large enough effect; inconclusive means small, poorly fitted or top-dose-only effect, or another doubt; inactive means no such curve, though single readings can be large; an effect the other way counts as inactive or inconclusive.

Chain of Nuclear receptor subfamily 1 group I member 3 (Homo sapiens) (Q14994 whole entry, looked up): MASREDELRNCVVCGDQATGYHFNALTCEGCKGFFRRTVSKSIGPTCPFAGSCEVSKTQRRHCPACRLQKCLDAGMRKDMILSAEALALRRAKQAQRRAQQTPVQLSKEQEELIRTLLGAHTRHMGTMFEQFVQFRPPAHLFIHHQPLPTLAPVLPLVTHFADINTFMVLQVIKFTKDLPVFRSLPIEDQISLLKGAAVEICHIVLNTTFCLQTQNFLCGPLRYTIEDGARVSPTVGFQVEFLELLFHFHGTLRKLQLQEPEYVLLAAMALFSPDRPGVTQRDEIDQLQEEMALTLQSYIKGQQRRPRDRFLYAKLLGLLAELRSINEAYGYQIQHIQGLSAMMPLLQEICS

As for `CS/C=C/C(N)=O`, the Potency entry in [1], in assay [2], in assay [3], in assay [4], in [5] and in assay [6] was “inactive” throughout. Moreover, the Potency result in assay [7], in assay [8], in [9], in [10], in [11] and in [12] was “inactive” each time. For the same compound, the Potency result in assay [14], in assay [15], in [16] and in assay [17] was “inactive” each time. Besides, the compound was called inactive in assay [13].

In the case of `COc1cc(O)c2c3c(c(O)cc(C)c13)C(=O)OC2`, the Potency result in assay [18], in assay [1], in [2], in assay [3], in [4] and in assay [5] was “inactive” in each case. The Potency result in [6], in [7], in [8], in assay [9], in assay [10] and in assay [11] was “inactive” each time. Further, the Potency entry in assay [12], in assay [15] and in [16] was “inactive” throughout. Moreover, the result in [13] was inactive. Further, in assay [17], the Potency was 21.5 µM (active).

As to `O=C(NCc1ccccc1Cl)c1ccc2c(O)c(S(=O)(=O)c3ccccc3)c(=O)[nH]c2c1`, in assay [19], the Potency entry is “inactive”.

As to `CCCCCCCCC[C@@H]1C[C@@H]2CC[C@H]3[C@@H](C(=O)OCCCCN=C(N)N)[C@@H](C)N=C(N1)N23`, the Potency in [18] is 9.2 µM (active); in [1], 11.6 µM (active); in assay [2] it was 13 µM (active); in [6], 2.58 µM (active); in assay [7] it was 0.578 µM (active); in [8], 2.05 µM (active). The outcome in assay [13] was inactive. For the same compound, the Potency result in assay [14], in assay [15], in [16] and in [17] was “inactive” each time.

As to `C1=C2CCCN[C@@H]2[C@@H]2CCN3CCCC[C@@H]3[C@H](C1)C2`, the Potency entry in [18], in assay [1], in [2], in assay [3], in [4] and in assay [5] was “inactive” each time. The Potency result in [6], in assay [7], in [8], in assay [9], in assay [10] and in [11] was “inactive” in each case. Moreover, the Potency entry in assay [12], in assay [14], in assay [15], in assay [16] and in [17] was “inactive” throughout. Also, the call in assay [13] was inactive.

Consider `CO[C@H]1/C=C/CC[C@@H](S[C@@H]2O[C@H](CO)[C@@H](O)[C@H](O)[C@H]2O)CC(=O)O[C@@H](/C(C)=C/[C@H](C)C(=O)CCCC2CC(=O)NC(=O)C2)[C@@H](C)[C@@H]1O`, for which the Potency in assay [3] was 1.05 µM (active); in [6], 1.18 µM (active); in assay [7], 20.9 µM (active); in assay [8] it was 1.48 µM (active); in assay [10] it was 14.8 µM (active); in assay [11], 2.11 µM (active). Moreover, the Potency in assay [16] is 12 µM (active). In addition, the compound was called inactive in [13]. For the same compound, the Potency entry in assay [14] and in [15] was “inactive” throughout.

In the case of `C=C1C(=O)C[C@H]2C[C@@H]1[C@]2(C)CCC=C(C)C`, the Potency result in assay [1], in assay [2], in assay [4], in [5], in assay [7] and in assay [9] was “inactive” throughout. Further, the Potency entry in [10], in assay [11], in [12], in [15], in [16] and in assay [17] was “inactive” in each case. For the same compound, the outcome in [13] was inactive. The Potency in assay [14] is 16.6 µM (active).

On to `COc1ccc2cc(NC(=O)C3=NO[C@H]4[C@H](O)C=C[C@@H](Cl)[C@@]4(O)C3)c(=O)oc2c1OC`, for which the Potency result in [1], in [2], in assay [4], in [5], in [7] and in assay [9] was “inactive” in each case. Further, the Potency entry in [10], in assay [11], in assay [12], in assay [15], in assay [16] and in [17] was “inactive” throughout. The Potency was 9.35 µM (active) in assay [3] and 11.8 µM (active) in assay [8]. Besides, in [13], the call was inactive.

Turning to `C=C1C(=O)O[C@H]2C[C@H](C)[C@@H]3CC(=O)C(C)=C3[C@H](O)[C@H]12`, the Potency in assay [18] is 14.9 µM (active); in assay [1] it was 18.8 µM (active); in assay [3], 2.96 µM (active); in assay [6], 16.6 µM (active); in assay [8], 7.43 µM (active); in [9], 18.6 µM (active). The figures for the Potency in [11], in assay [12] and in assay [16] were 7.47 µM (active), 17.2 µM (active) and 21.4 µM (active), respectively. The Potency result in [15] and in assay [17] was “inactive” throughout.

`O=C(O)Cc1c[nH]c2ccccc12`: the Potency entry in [18], in assay [1], in [2], in assay [3], in assay [4] and in [5] was “inactive” throughout. The Potency result in assay [6], in assay [7], in [9], in assay [10], in [11] and in assay [12] was “inactive” throughout. The Potency result in [14], in assay [15], in [16] and in [17] was “inactive” throughout. In assay [13], the call was inactive.

For the compound `C/C1=C/[C@@H](C)[C@H](O)C/C=C/CC/C=C/C(=O)O[C@@H]1[C@H](C)C(=O)/C=C/CC1CC(=O)NC(=O)C1`, the Potency in assay [18] is 8.38 µM (active); in assay [1], 21.1 µM (active); in assay [3], 3.72 µM (active); in assay [6], 9.35 µM (active); in assay [7], 13.2 µM (active); in assay [8], 14.8 µM (active). Moreover, the Potency in assay [11] was 7.47 µM (active); in assay [14] it was 2.34 µM (active); in assay [16] it was 38.1 µM (active); in assay [17] it was 24.1 µM (active). Also, the Potency entry in assay [5], in [9], in assay [12] and in assay [15] was “inactive” throughout. Further, the result in assay [13] was inactive.

On to `C=C1C(=O)O[C@H]2[C@H]1CC/C(CO)=C\CC[C@@]1(C)O[C@@H]21`, for which the Potency is 18.8 µM (active) in [1]; 13.3 µM (active) in assay [2]; 2.96 µM (active) in [3]; 13.2 µM (active) in [6]; 11.8 µM (active) in assay [8]; 20.9 µM (active) in assay [10]. Also, the Potency was 4.72 µM (active) in assay [11], 21.7 µM (active) in [12] and 34 µM (active) in assay [16]. In addition, the Potency result in assay [14], in assay [15] and in [17] was “inactive” in each case.

With `CC(C)=CCC/C(C)=C/Cc1c(O)c(CC=C(C)C)c(O)c2c(=O)c3cc(O)ccc3oc12`, the Potency was 10.6 µM (active) in assay [18]; 21.1 µM (active) in [1]; 18.8 µM (active) in [2]; 14.8 µM (active) in [3]; 14.9 µM (active) in assay [4]; 20.9 µM (active) in assay [6]. Moreover, the Potency in assay [8] was 23.5 µM (active); in assay [9], 16.5 µM (active); in assay [14], 2.63 µM (active). Also, the Potency entry in [10], in assay [16] and in [17] was “inactive” throughout. For the same compound, the compound was called inactive in assay [13].

Source of the values: PubChem BioAssay (NCATS).
